Bioassay records as filed in PubChem BioAssay.
Sampled rows, rich in hits. Any-hit rate of the full collection: about 3.2%.
PMP22 txn = PMP22 gene transcription modulation; S16 Pmp22-F2sN Schwann cells, FLuc/NLuc coincidence luminescence, 24 h; Potency, µM (series often up to 57.5 µM), for the others: at the highest dose activity change, negative = inhibition, most hits filed as inhibitors; hit rate 2% among 43,000; AID 1508649; active = clear falling dose curves in both reporters; inconclusive = both reporters move, but less clearly or upward; inactive = either reporter flat; the % is the NLuc reporter signal
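S16(c9) Schwann cells with FLuc/NLuc coincidence reporter in the Pmp22 3' UTR; compounds pin-transferred, 24 h at 37C. Dual-luciferase read: FLuc first, then NLuc after Stop&Glo, each 10 min at room temperature.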
p53null 39C kill = selectivity test: cytotoxicity in p53 null cells, nonpermissive temperature. H1299 p53-null (neo) cells, 39C, ATPlite viability, 24 h. Potency, µM (highest dose often 46.1 µM), for the others: at the top dose activity, negative = cell killing, hits mostly cytotoxic. hit rate 0.97% among 55,000. AID 904;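 also: 0% = DMSO only and -100% = full killing by 100 µM tamoxifen; nearly all actives have a fitted effect of over 50% in size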
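Cells seeded at 600/well, 37C overnight. Compound added (up to 46 uM), plates shifted to 39C for 24 hr. ATPlite added, luminescence read after 20 min at room temperature.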
p53null 32C tox = kills p53 null cells at the permissive temperature. H1299-neo p53 null cells, ATP luminescence, 24 h, 32C. Potency, µM (highest dose often 46.1 µM), inactives show at the top dose activity change, negative = cytotoxicity, most hits filed as cytotoxic. hit rate 0.62% among 55,000;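 also: 0% = DMSO only and -100% = full killing by 100 µM tamoxifen; nearly all actives have a fitted effect of over 55% in size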
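Overnight 37C seeding (600 cells/well) of H1299-neo preceded a 24 hr, 32C exposure to compounds up to 46 uM. ATP levels, read by luminescence after 20 min at RT, indicated surviving cells.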
S16 viability = S16 Schwann cell cytotoxicity; AID 1508642; S16 Pmp22-F2sN Schwann cells (luciferase reporters placed in the Pmp22 gene) viability, CellTiter-Glo, 24 h; hit rate 0.48% among 43,000; Potency, µM (doses to about 57.5 µM), inactives show at the highest dose activity change, negative = cytotoxicity, hits mostly cytotoxic; also: nearly all actives have a fitted effect of over 65% in size
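Rat S16 Schwann reporter line, 24 h treatment with library compounds delivered at 23 nL per well. Cell viability by CellTiter-Glo luminescence.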
mTORC1 inh = inhibitors of mTORC1 signaling in Tsc2-/- p53-/- MEF cells. Tsc2-/- p53-/- MEF, phospho-rpS6 immunofluorescence/PI, 24 h. Potency, µM (titrated, usually from 38.3 µM), for the others: top-dose activity change, negative = inhibition, actives largely listed as inhibitors. hit rate 0.78% among 44,000. AID 493208;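 also: plate controls were DMSO for no effect and rapamycin for full effect; nearly all actives have a fitted effect of over 50% in size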
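Compounds act on Tsc2-/-, p53-/- fibroblasts carrying an empty vector for 24 h before fixation and dual staining for phospho-S6 and DNA (propidium iodide). Values are percentages of cells above a rapamycin-defined pS6/PI threshold.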
Numbers without * were called inactive; [ ] = remark or other dose. Unless noted, calls follow the shape of the dose curve; as a rule, active = well fitted curve in the direction sought with a large enough effect; inconclusive = small, poorly fitted or top-dose-only effect, or another doubt; inactive = no such curve, though single readings can be large; an effect the other way counts as inactive or inconclusive. Unless noted, % is scaled to controls: 0 for no effect and ±100 for the full control effect; potency is read from the fitted curve at half-maximal effect.

How did CCc1ccccc1NC(=O)C(=O)NCCc1sc(-c2cccc(F)c2)nc1C do in these assays?
PMP22 txn: inconclusive; p53null 39C kill: -6.9%; p53null 32C tox: -5.8%; S16 viability: 8.9%; mTORC1 inh: 1.5%

How did Cc1ccc(-c2cc(C(=O)NCc3cnn(C)c3C)c3ccccc3n2)cc1C do in these assays?
PMP22 txn: -39.3%; p53null 39C kill: 0.794µM*; p53null 32C tox: inconclusive; S16 viability: 1.0%; mTORC1 inh: -6.7%

Results for CCCOc1ccc(-c2cccc(NS(=O)(=O)c3cc(OC)ccc3OC)c2)nn1 ?
PMP22 txn: -1.2%; p53null 39C kill: -15.3%; p53null 32C tox: 0.2%; S16 viability: 3.9%; mTORC1 inh: -2.0%

What do the screens show for `CCN(CC)C(=O)c1sc2c(c1C)c(=O)n(-c1ccccc1)c(=O)n2Cc1c(C)cc(C)cc1C`?
PMP22 txn: inconclusive; p53null 39C kill: 7.3%; p53null 32C tox: -3.7%; S16 viability: 0.8%; mTORC1 inh: -0.6%

What do the screens show for `CCCSc1ncc(Cl)c(C(=O)N(Cc2ccccc2)c2ccc(OC)cc2)n1`?
PMP22 txn: inconclusive; p53null 39C kill: 48.1%; p53null 32C tox: 24.6%; S16 viability: -20.9%; mTORC1 inh: -12.9%

Results for Cc1ccc(-c2cn3c(n2)sc2cc(C(=O)NCCCN4CCCCCC4)ccc23)cc1 ?
PMP22 txn: inconclusive; p53null 39C kill: -14.7%; p53null 32C tox: 7.2%; S16 viability: inconclusive; mTORC1 inh: -0.4%

How did Cc1ccc(-n2ncc3c(N4CCCCCC4)ncnc32)cc1C do in these assays?
PMP22 txn: 6.4%; p53null 39C kill: -11.4%; p53null 32C tox: 10µM*; S16 viability: 18.5%; mTORC1 inh: 13.2%

How did COc1ccc(-c2noc(-c3cccnc3N3CCN(c4ccc(OC)cc4)CC3)n2)cc1 do in these assays?
PMP22 txn: -13.8%; p53null 39C kill: 7.2%; p53null 32C tox: -8.1%; S16 viability: 14.1%; mTORC1 inh: 0.2%

What do the screens show for `O=S(=O)(c1ccc(Cl)cc1)c1nnn2c1nc(NCc1ccccc1)c1sccc12`?
PMP22 txn: inconclusive; p53null 39C kill: inconclusive; p53null 32C tox: -8.1%; S16 viability: 21.8%; mTORC1 inh: -10.7%

How did Cc1ccc(-c2cn3c(n2)sc2cc(C(=O)NCCCN4CCCCC4)ccc23)cc1 do in these assays?
PMP22 txn: 8.91µM*; p53null 39C kill: -12.0%; p53null 32C tox: -2.9%; S16 viability: 3.98µM*; mTORC1 inh: 7.0%

Results for COc1ccc(C2N=C(N)Nc3nc4ccccc4n32)cc1 (stereo unspecified) ?
PMP22 txn: -28.7%; p53null 39C kill: 28.8%; p53null 32C tox: -5.9%; S16 viability: 0.3%; mTORC1 inh: -6.7%

Results for O=C(NCCCN1CCCCC1)c1ccc2c(c1)sc1nc(-c3ccc(F)cc3)cn12 ?
PMP22 txn: inconclusive; p53null 39C kill: -1.4%; p53null 32C tox: 6.3%; S16 viability: inconclusive; mTORC1 inh: 0.0%

What do the screens show for `Cc1ccccc1NC(=O)c1c2c(nc3ccccc13)C(=O)N(C1CCCCC1)C2`?
PMP22 txn: inconclusive; p53null 39C kill: -17.1%; p53null 32C tox: 6.9%; S16 viability: -0.5%; mTORC1 inh: -16.0%

What do the screens show for `Cc1ccc(NC(=O)c2cccc(NC(=O)N3CCSc4ncccc43)c2)cc1Cl`?
PMP22 txn: inconclusive; p53null 39C kill: -11.0%; p53null 32C tox: -8.8%; S16 viability: -0.6%; mTORC1 inh: -9.5%

How did CCCOc1ccc(-c2nc3ccccc3c(=O)o2)cc1 do in these assays?
PMP22 txn: -2.1%; p53null 39C kill: 5.01µM*; p53null 32C tox: 15.8µM*; S16 viability: 8.5%; mTORC1 inh: 5.4%

What do the screens show for `CCOc1ccccc1CNC(=O)c1oc2ccc3c(c2c1C)C(=O)CC(C)(C)O3`?
PMP22 txn: inconclusive; p53null 39C kill: 6.5%; p53null 32C tox: inconclusive; S16 viability: inconclusive; mTORC1 inh: 0.5%

Results for O=C(Nc1ccccc1F)c1ccc2c(Cl)c3c(nc2c1)CCC3 ?
PMP22 txn: inconclusive; p53null 39C kill: 1.58µM*; p53null 32C tox: 1.26µM*; S16 viability: -0.2%; mTORC1 inh: -0.2%

What do the screens show for `CS(=O)(=O)c1ncc(Cl)c(C(=O)N(Cc2ccc(Cl)cc2)Cc2ccco2)n1`?
PMP22 txn: inconclusive; p53null 39C kill: inconclusive; p53null 32C tox: inconclusive; S16 viability: 4.47µM*; mTORC1 inh: 1.85µM*

How did CCOc1ccccc1NC(=O)CSc1nnc(N)s1 do in these assays?
PMP22 txn: -18.1%; p53null 39C kill: -1.2%; p53null 32C tox: -6.0%; S16 viability: -1.7%; mTORC1 inh: 1.0%

Results for CC1CCN(c2ccc(-c3cccc(NS(=O)(=O)c4ccc(F)cc4F)c3)nn2)CC1 ?
p53null 39C kill: 10µM*; p53null 32C tox: 10µM*; mTORC1 inh: -7.2%

What do the screens show for `CCCN(CCC)c1ccc(C2N=C(N)Nc3nc4ccccc4n32)cc1` (stereo unspecified)?
PMP22 txn: inconclusive; p53null 39C kill: 3.16µM*; p53null 32C tox: inconclusive; S16 viability: inconclusive; mTORC1 inh: -3.5%

How did CCOc1ccc(-c2cn3c(n2)sc2cc(C(=O)NCCCN4CCCCCC4)ccc23)cc1 do in these assays?
PMP22 txn: inconclusive; p53null 39C kill: -5.4%; p53null 32C tox: 10.3%; S16 viability: inconclusive; mTORC1 inh: 3.2%

How did CCNC(=O)c1c(NC(=O)c2nc(S(=O)(=O)CC)ncc2Cl)sc2c1CCCC2 do in these assays?
PMP22 txn: 4.47µM*; p53null 39C kill: 25.1µM*; p53null 32C tox: 18.6%; S16 viability: 4.47µM*; mTORC1 inh: inconclusive

What do the screens show for `COc1ccc(-c2nc3cc(NC(=O)Cc4ccc(Cl)cc4)ccc3o2)cc1OC`?
PMP22 txn: inconclusive; p53null 39C kill: 10µM*; p53null 32C tox: inconclusive; S16 viability: 7.4%; mTORC1 inh: 4.14µM*

Results for Cc1cc(C)c2c(N)c(C(=O)Nc3ncc(C)s3)sc2n1 ?
p53null 39C kill: 1µM*; p53null 32C tox: 0.891µM*

Results for O=C(Cn1c(SCC(=O)Nc2ccc(F)cc2)nc2ccccc21)NCc1ccc(Cl)cc1 ?
PMP22 txn: inconclusive; p53null 39C kill: inconclusive; p53null 32C tox: -16.2%; S16 viability: inconclusive; mTORC1 inh: -12.5%

What do the screens show for `CCOc1ccccc1NC(=O)Cn1c(=O)n(CC(=O)NCc2ccccc2Cl)c(=O)c2sccc21`?
PMP22 txn: inconclusive; p53null 39C kill: inconclusive; p53null 32C tox: -0.4%; S16 viability: 28.2µM*; mTORC1 inh: -3.5%

Results for CCS(=O)(=O)c1oc(-c2ccc(F)cc2)nc1S(=O)(=O)c1ccccc1 ?
PMP22 txn: 2.51µM*; p53null 39C kill: 27.8%; p53null 32C tox: inconclusive; S16 viability: 3.16µM*; mTORC1 inh: 0.131µM*
